From PubChem BioAssay
Values joined by “and” are separate entries in the source; they are usually repeats but may differ in a detail not shown here. Equal entries are not always repeated. Records with an inconclusive call do not appear. Active and inactive are the calls of the source.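 The calls were made as follows, unless noted: active = normalized viability below 100% at a tested concentration; inactive = the rest.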

Legend:
[1] = P. berghei load reduction in hepatocytes – cell-based, HepG2, luciferase luminescence, HepG2 viability, primary screen (AID 624349; in the data active = parasite load remaining mostly below about 12%, no sharp cut-off; inactive = mostly above about 10%;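 also: 100% = mean of DMSO negative control wells on the same plate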); settings: P. berghei liver stage in HepG2, luciferase luminescence, concentration not given here; parasite load remaining: stronger effect = lower value; viability: measured here: HepG2 viability without parasites
[2] = tested on: Aerobactin synthetase IucA (Klebsiella pneumoniae); experiment: inhibition of K. pneumoniae IucA enzyme – biochemical, Tocris library, absorbance (AID 1345561; call rule not given here;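 also: 100% = enzyme without compound and 0% = no enzyme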); settings: purified IucA enzyme assay, absorbance (OD) read-out; stronger effect = lower value;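 tested at 8 µM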
[3] = viability loss in pontine glioma line – cell-based, SU-DIPG-XIII, MIPE4.0, CellTiter-Glo, qHTS, dose response (AID 1347061; cut-off not given, nearly all actives have AC50 up to about 37 µM;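 also: cells exposed to compound for 48 hours before readout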); settings: CellTiter-Glo ATP luminescence
[4] = viability loss in pontine glioma line – cell-based, JHH-DIPG-1, MIPE4.0, CellTiter-Glo, qHTS, dose response (AID 1347062; cut-off not given, nearly all actives have AC50 up to about 27 µM;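 as to AC50: cells exposed to compound for two days before readout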); settings: JHH-DIPG-1 viability, CellTiter-Glo ATP luminescence
[5] = viability loss in pontine glioma line – cell-based, SU-DIPG-IV, MIPE4.0, CellTiter-Glo, qHTS, dose response (AID 1347063; cut-off not given, nearly all actives have AC50 up to about 30 µM;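 also: compound exposure lasted 48 hours before the viability readout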); settings: CellTiter-Glo ATP luminescence
[6] = viability loss in pontine glioma line – cell-based, SU-DIPG-XIII, MIPE5.0, CellTiter-Glo, qHTS, dose response (AID 1347064; cut-off not given, nearly all actives have AC50 up to about 23 µM;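 as to AC50: cells exposed to compound for 48 hours before the viability read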); settings: CellTiter-Glo ATP luminescence
[7] = viability loss in pontine glioma line – cell-based, SU-DIPG-XXV, MIPE5.0, CellTiter-Glo, qHTS, dose response (AID 1347065; cut-off not given, nearly all actives have AC50 up to about 26 µM;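 also: cells exposed to compound for 48 hours before ATP readout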); settings: CellTiter-Glo ATP luminescence
[8] = growth inhibition of DIPG cells – cell-based, MIPE4.0 library, CellTiter-Glo luminescence, qHTS (AID 1347066; cut-off not given, nearly all actives have AC50 up to about 30 µM;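 also: cells exposed to compound for 48 hours before readout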); settings: SU-DIPG-VI viability, CellTiter-Glo ATP luminescence
[9] = JHH-DIPG-1 glioma cell viability, MIPE5.0 library, CellTiter-Glo luminescence, qHTS (AID 1347067; cut-off not given, nearly all actives have AC50 up to about 26 µM;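 also: cells exposed to compound for 48 hours before readout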); settings: JHH-DIPG-1 glioma viability, CellTiter-Glo ATP luminescence
[10] = growth inhibition of DIPG cells – cell-based, MIPE5.0 library, qHTS (AID 1347068; cut-off not given, nearly all actives have IC50 up to about 30 µM); settings: SU-DIPG-XXV viability
[11] = viability loss with induced miR-34 in A549 – imaging, A549 dox-inducible miR-34, nuclei and caspase counts, primary screen (AID 1347080;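 active = compounds whose cell count with miR-34 switched on is under 0.7 times the count with it off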); settings: A549 miR-34 inducible, Hoechst nuclei count, 48 h
[12] = compounds altering HSF1 focus formation in cells – imaging, Selleck Cancer Library (AID 1347162; in the data active = plate-normalised HSF1 focus index below about 0.46); settings: human cells, HSF1 nuclear foci imaging, at 10 µM; SSMD: measured here: HSF1 foci SSMD mean; cell count: measured here: cell number; plate-normalised HSF1 focus index: stronger effect = lower value
[13] = drug combination growth inhibition, ovarian cancer – cell-based, oncology-focused library, rucaparib conditional, profiling panel (AID 1508598); settings: patient-derived ovarian cancer cells, CellTiter-Glo viability, 144 h, stronger effect = lower value
[14] = galactose survival enhancers in mitochondrial complex I cybrids – cell-based, galactose medium, ATP luminescence, primary screen (AID 1645843;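 active = z-score of at least 1.8 in each of two replicates, scored against plate mean and spread of sample wells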;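 also: positive z means more ATP and so rescue of galactose-driven cybrid death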); settings: complex I mutant cybrid cells, 72 h, stronger effect = higher value
[15] = tested on: Hepatitis C virus NS3 helicase; experiment: blockers of NS3h binding to ssDNA – biochemical, fluorescence polarization, LOPAC1280 library, primary screen (AID 687035; in the data active = inhibition above about 37%); settings: Purified HCV NS3 helicase, Cy5-dT15 ssDNA binding fluorescence polarization; stronger effect = higher value; concentration not given here
[16] = compounds altering Cy5-DNA-NS3h complex signal – biochemical, LOPAC1280, artefact control for HCV NS3 helicase inhibitor project (AID 687037; call rule not given here); settings: Cy5-DNA-NS3h complex fluorescence interference counterscreen
[17] = MELAS cybrid and Rieske KO viability enhancers – cell-based, MELAS cybrids, Rieske KO mouse fibroblasts, CellTiter-Glo, primary screen (AID 1508586;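 active = mean z-score across replicates of 1.96 or higher in either the MELAS or the Rieske mutant cell line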;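 also: z relative to plate mean and SD of compound and empty wells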); settings: low glucose
[18] = stronger effect = lower value, cell number ratio, induced over uninduced
[19] = measured here: relative caspase fold change +Dox/-Dox
[20] = measured here: total cells with miR-34 induction, stronger effect = lower value
[21] = measured here: total cells without miR-34 induction
[22] = at 0.000305 µM, OCI-C5x cells, with rucaparib 10 µM, 100% = cells with rucaparib alone
[23] = at 0.000305 µM, OCI-C5x cells, without rucaparib
[24] = at 0.000305 µM, OCI-P5x cells, with rucaparib 20 µM, 100% = cells with rucaparib alone
[25] = at 0.000305 µM, OCI-P5x cells, without rucaparib
[26] = at 0.00122 µM, OCI-C5x cells, with rucaparib 10 µM, 100% = cells with rucaparib alone
[27] = at 0.00122 µM, OCI-C5x cells, without rucaparib
[28] = at 0.00122 µM, OCI-P5x cells, with rucaparib 20 µM, 100% = cells with rucaparib alone
[29] = at 0.00122 µM, OCI-P5x cells, without rucaparib
[30] = at 0.00488 µM, OCI-C5x cells, with rucaparib 10 µM, 100% = cells with rucaparib alone
[31] = at 0.00488 µM, OCI-C5x cells, without rucaparib
[32] = at 0.00488 µM, OCI-P5x cells, with rucaparib 20 µM, 100% = cells with rucaparib alone
[33] = at 0.00488 µM, OCI-P5x cells, without rucaparib
[34] = at 0.0195 µM, OCI-C5x cells, with rucaparib 10 µM, 100% = cells with rucaparib alone
[35] = at 0.0195 µM, OCI-C5x cells, without rucaparib
[36] = at 0.0195 µM, OCI-P5x cells, with rucaparib 20 µM, 100% = cells with rucaparib alone
[37] = at 0.0195 µM, OCI-P5x cells, without rucaparib
[38] = at 0.0781 µM, OCI-C5x cells, with rucaparib 10 µM, 100% = cells with rucaparib alone
[39] = at 0.0781 µM, OCI-C5x cells, without rucaparib
[40] = at 0.0781 µM, OCI-P5x cells, with rucaparib 20 µM, 100% = cells with rucaparib alone
[41] = at 0.0781 µM, OCI-P5x cells, without rucaparib
[42] = at 0.313 µM, OCI-C5x cells, with rucaparib 10 µM, 100% = cells with rucaparib alone
[43] = at 0.313 µM, OCI-C5x cells, without rucaparib
[44] = at 0.313 µM, OCI-P5x cells, with rucaparib 20 µM, 100% = cells with rucaparib alone
[45] = at 0.313 µM, OCI-P5x cells, without rucaparib
[46] = at 1.25 µM, OCI-C5x cells, with rucaparib 10 µM, 100% = cells with rucaparib alone
[47] = at 1.25 µM, OCI-C5x cells, without rucaparib
[48] = at 1.25 µM, OCI-P5x cells, with rucaparib 20 µM, 100% = cells with rucaparib alone
[49] = at 1.25 µM, OCI-P5x cells, without rucaparib
[50] = at 5 µM, OCI-C5x cells, with rucaparib 10 µM, 100% = cells with rucaparib alone
[51] = at 5 µM, OCI-C5x cells, without rucaparib
[52] = at 5 µM, OCI-P5x cells, with rucaparib 20 µM, 100% = cells with rucaparib alone
[53] = at 5 µM, OCI-P5x cells, without rucaparib
[54] = MELAS cybrid survival, CellTiter-Glo 48 h, stronger effect = higher value
[55] = Rieske KO mouse fibroblast survival, CellTiter-Glo 72 h

C[C@@H](N)C1CCC(C(=O)Nc2ccncc2)CC1 (some centres undefined)
inactive: parasite load remaining [1] 75.2% | remaining activity [2] 114% | outcome [3] | outcome [4] | outcome [5] | outcome [6] | outcome [7] | outcome [8] | outcome [9] | outcome [10] | fold change [11, 18] 0.864 and 0.892 | plate-normalised HSF1 focus index [12] 1.19 | viability [13, 22] 112% | viability [13, 23] 113% | viability [13, 26] 112% | viability [13, 27] 109% | viability [13, 30] 115% | viability [13, 31] 112% | viability [13, 34] 106% | viability [13, 35] 112% | viability [13, 37] 102% | viability [13, 38] 113% | viability [13, 39] 107% | viability [13, 41] 102% | viability [13, 42] 106% | viability [13, 43] 120% | viability [13, 46] 117% | viability [13, 47] 113% | viability [13, 48] 106% | viability [13, 49] 102% | viability [13, 50] 110% | viability [13, 51] 107% | z-score [14] -0.445
0.978 and 1.24: fold change [11, 19]
5470 and 10600: cell count [11, 21]
7180: cell count [12]
4720 and 9420: cell count [11, 20]
active: viability [13, 24] 93.5% | viability [13, 25] 93.7% | viability [13, 28] 96.3% | viability [13, 29] 92.8% | viability [13, 32] 99.1% | viability [13, 33] 96.4% | viability [13, 36] 89.2% | viability [13, 40] 96.5% | viability [13, 44] 99.7% | viability [13, 45] 97.9% | viability [13, 52] 94.4% | viability [13, 53] 99.6%
142%: viability [1]
3.4: SSMD [12]

FC(F)(F)c1ccc(/C=C/c2nc(COc3ccc(CCCCn4ccnn4)cc3)co2)cc1
3770: cell count [11, 21]
inactive: remaining activity [2] 112% | outcome [3] | outcome [4] | outcome [6] | outcome [8] | fold change [11, 18] 1.08 | z-score [14] -0.935
2.06: fold change [11, 19]
4070: cell count [11, 20]

CCOC(=O)C(C)Oc1cccc2c(=O)n(CC(=O)Nc3ccc4c(c3)OCCO4)ccc12 (centres undefined)
9800 and 8000: cell count [11, 21]
0.942: SSMD [12]
6920: cell count [12]
8970 and 6830: cell count [11, 20]
active: AC50 [6] 20.9 µM
0.783 and 1.31: fold change [11, 19]
inactive: inhibition [15] -3% | fluorescence ratio (interference) [16] 1 | remaining activity [2] 96.6% | outcome [3] | outcome [4] | outcome [5] | outcome [9] | outcome [10] | fold change [11, 18] 0.916 and 0.854 | plate-normalised HSF1 focus index [12] 1.06 | z-score [14] 0.675 and 0.45

CC(C)c1onc(-c2c(Cl)cccc2Cl)c1COc1ccc(/C=C/c2cccc(C(=O)O)c2)c(Cl)c1
inactive: remaining activity [2] 99.1% | outcome [3] | outcome [4] | fold change [11, 18] 0.989 | plate-normalised HSF1 focus index [12] 1.11 | viability [13, 23] 107% | viability [13, 26] 107% | viability [13, 30] 103% | viability [13, 32] 102% | viability [13, 34] 101% | viability [13, 36] 100% | viability [13, 39] 105% | viability [13, 40] 104% | viability [13, 44] 106% | viability [13, 45] 100% | viability [13, 46] 102% | viability [13, 48] 103% | viability [13, 49] 101% | z-score [14] -0.665
active: viability [13, 22] 95.7% | viability [13, 24] 90.8% | viability [13, 25] 87.3% | viability [13, 27] 97.6% | viability [13, 28] 99.3% | viability [13, 29] 89.4% | viability [13, 31] 97.6% | viability [13, 33] 91.9% | viability [13, 35] 98.1% | viability [13, 37] 98.8% | viability [13, 38] 99.7% | viability [13, 41] 97.9% | viability [13, 42] 97.6% | viability [13, 43] 97.8% | viability [13, 47] 97.1% | viability [13, 50] 76.1% | viability [13, 51] 89.5% | viability [13, 52] 99.6% | viability [13, 53] 98.8%
2.06: SSMD [12]
1.32: fold change [11, 19]
5590: cell count [11, 20]
5650: cell count [11, 21]
6870: cell count [12]

Cc1cccc(C#Cc2ccccc2)n1
inactive: inhibition [15] -1% | fluorescence ratio (interference) [16] 1 | remaining activity [2] 102% | outcome [3] | outcome [4] | outcome [5] | outcome [8] | fold change [11, 18] 1.16 and 0.932 and 0.863 | z-score [17, 54] -0.0615 | z-score [14] 1.15 and 1.02
8900 and 6820 and 7820: cell count [11, 20]
0.0234: z-score [17, 55]
0.95 and 0.499 and 0.79: fold change [11, 19]
7690 and 7310 and 9060: cell count [11, 21]

O=S(=O)(NCCNC/C=C/c1ccc(Br)cc1)c1cccc2cnccc12
66.5%: viability [1]
2930 and 6810: cell count [11, 20]
3220 and 6450: cell count [11, 21]
1.15 and 1.08: fold change [11, 19]
inactive: parasite load remaining [1] 26.7% | remaining activity [2] 114% | outcome [10] | fold change [11, 18] 0.909 and 1.06 | z-score [14] -0.61
active: AC50 [5] 16.6 µM | AC50 [7] 23.5 µM | AC50 [9] 16.6 µM

Cc1ccc(NC(=O)c2cccc(N(C)C)c2)cc1NC(=O)c1ccc(O)cc1
2990 and 8110 and 7940: cell count [11, 20]
2700 and 8980 and 8620: cell count [11, 21]
0.706: z-score [17, 55]
active: AC50 [3] 662 nM | AC50 [4] 3.32 µM | AC50 [5] 0.935 µM
0.888 and 0.797 and 0.511: fold change [11, 19]
inactive: remaining activity [2] 115% | outcome [10] | fold change [11, 18] 1.11 and 0.903 and 0.921 | z-score [17, 54] -0.437 | z-score [14] 1.09
